Compound activity (PubChem)
An excerpt weighted towards active compounds, which were near 10% of everything screened.
NPR1 antag = human Npr1 receptor antagonism; P16066; HEK293 hNpr1 GloSensor cGMP, ANP-stimulated luminescence; Potency, µM (doses to about 46.3 µM), for inactives: at the top dose activity change, negative = inhibition, usual class: inhibitors; actives 1.6% (n = 76,000); calls by dose curve; note: nearly all actives have a fitted effect of over 60% in size
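Compound pre-incubated 30 min at room temperature on GloSensor-loaded HEK293 cells stably carrying hNpr1 and the pGS-40F cGMP biosensor. Stimulation uses hNppA at 0.1 nM final; luminescence is taken at baseline and 20 min post-agonist.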
GPT2 inhibitor = blocks human glutamate pyruvate transaminase 2; Potency, µM (highest dose often 57.7 µM), without a hit: top-dose activity change, negative = inhibition, most hits filed as inhibitors; actives 0.25% (n = 100,000); Recombinant GPT2, coupled pyruvate oxidase/HRP Amplex Red fluorescence; Q8TD30; note: nearly all actives have a fitted effect of over 60% in size
Target sequence (Q8TD30 whole entry, looked up): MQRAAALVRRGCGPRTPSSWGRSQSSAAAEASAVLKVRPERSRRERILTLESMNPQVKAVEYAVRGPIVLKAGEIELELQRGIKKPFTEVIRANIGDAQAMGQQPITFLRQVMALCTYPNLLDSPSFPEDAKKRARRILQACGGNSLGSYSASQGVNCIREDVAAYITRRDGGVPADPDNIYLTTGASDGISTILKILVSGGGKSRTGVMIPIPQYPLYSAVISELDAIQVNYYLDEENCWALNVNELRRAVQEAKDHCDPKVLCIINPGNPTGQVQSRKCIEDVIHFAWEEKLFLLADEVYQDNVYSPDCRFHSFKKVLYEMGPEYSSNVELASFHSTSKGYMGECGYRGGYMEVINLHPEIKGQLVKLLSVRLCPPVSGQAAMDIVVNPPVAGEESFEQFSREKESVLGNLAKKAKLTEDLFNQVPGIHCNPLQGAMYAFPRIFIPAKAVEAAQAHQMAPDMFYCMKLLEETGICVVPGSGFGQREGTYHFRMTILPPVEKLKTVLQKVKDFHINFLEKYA
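Fluorescence read-out: pyruvate from GPT2 turnover coupled to pyruvate oxidase, HRP and Amplex Red (0.2mM ThPP, 0.2U/mL PO and HRP, 50uM Amplex final). Substrates 250uM a-KG, 2mM L-alanine; enzyme 10ng/uL; 30 min RT.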
FLuc inh = blocks purified firefly luciferase enzyme activity | P08659 | purified P. pyralis luciferase, luminescence, biochemical | Potency, µM (highest dose often 115 µM), most hits filed as inhibitors | actives 2.5% (n = 76,000); note: nearly all actives have a fitted effect of over 65% in size
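Cell-free enzyme assay, 10nM P. pyralis luciferase, luciferin and ATP each at 10uM. Inhibition profiled over a 6-point titration, read as luminescence.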
HEK293 tox = cytotoxic compounds in HEK 293 cells. actives 6.6% (n = 94,000). HEK 293 viability, ATP luminescence (CellTiter-Glo), 48-72 h. Potency, µM (highest dose often 115 µM), for the others: top-dose activity change, negative = cytotoxicity, hits mostly inhibitors; note: nearly all actives have a fitted effect of over 60% in size
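HEK 293 seeded at 250 cells/well receive compound via pintool. After 48 or 72 hr at 37 degree Celsius, 5% CO2 and 95% humidity, CellTiter-Glo is dispensed and luminescence read following 10 min at room temperature.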
3T3 cytotox = kills NIH 3T3 cells. NIH 3T3 viability, CellTiter-Glo ATP luminescence, 48-72 h. AID 1345082. actives 4.3% (n = 94,000). Potency, µM (series often up to 96.7 µM), without a hit: at the highest dose activity change, negative = cytotoxicity, actives largely listed as inhibitors; note: nearly all actives have a fitted effect of over 55% in size
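ATP-dependent luminescence (CellTiter-Glo) served as the viability signal for NIH 3T3 cells treated with compound for 48 or 72 hr at 37 °C.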
* marks the source's active call; other numbers are inactive results; i = inactive; ? = inconclusive; · = not tested or not shown; [ ] = remark or other dose. Unless noted, calls come from the whole dose curve; as a rule, active = well fitted curve in the direction sought with a large enough effect; inconclusive = small, poorly fitted or top-dose-only effect, or another doubt; inactive = no such curve, though single readings can be large; an effect the other way counts as inactive or inconclusive. % is set by controls: 0 for no effect and ±100 for the full control effect; potency is the fitted concentration of half-maximal effect.

SMILES | NPR1 antag | GPT2 inhibitor | FLuc inh | HEK293 tox | 3T3 cytotox
Cc1nc(CN2C(=O)OC3(CCN(C(=O)c4ccnn4C)CC3)C2(C)c2ccccc2)cs1 (configuration not stated) | -0.1% | 0.7% | i | 2.3% | 31.6µM*
Cc1cccc(OCC(=O)N2CCC(Cc3nc(-c4cnccn4)no3)CC2)c1 | -2.8% | -9.1% | i | -23.1% | ?
COC(=O)NC(C)c1nc(-c2cccnn2)no1 (configuration not stated) | 3.9% | i | i | -7.2% | -0.3%
CCOc1ccccc1C(=O)NC1CCN(c2cc(-c3ccc(OC)cc3)[nH]n2)C1 (configuration not stated) | -19.0% | -7.9% | i | ? | 35.5µM*
COc1ccc(C(=O)NCC23CCC=C2N(CC2CC2)C(=O)CC3)cc1OC (configuration not stated) | 2.6% | 1.8% | i | -4.2% | -2.4%
COCC(=O)N1CCc2cn(CC(C)C)c3cccc(c23)C1 | -11.0% | i | i | 79.4µM* | ?
O=C([C@H]1C[C@H](Oc2ccccc2)CN1C(=O)CCc1ccccc1)N1CCOCC1 | -1.1% | i | i | i | 2.9%
O=C(COc1ccccc1)N1CCC[C@H]1c1nc(-c2ccc(F)cc2)n[nH]1 | · | -3.5% | · | ? | ?
CNC(=O)CCn1ncc2cc(OC3CCc4cccc(-c5ccccc5)c43)ccc21 (configuration not stated) | -24.1%[70.6 µM] | 2.4%[88.5 µM] | i | ? | ?
Cc1cc(CN(C)C2CCCc3ccccc32)no1 (configuration not stated) | 6.3%[70.6 µM] | i | i | ? | -24.4%[138 µM]
COc1ccc(C(=O)Nc2ccc3n(c2=O)C[C@H]2C[C@@H]3CN(S(=O)(=O)c3ccc(OC)cc3)C2)cc1 | -2.1% | 3.2% | 8.91µM* | ? | -21.3%
COc1ccc(-c2cc(-c3c(C)noc3C)cc3c2C(=O)N(C)C3)cn1 | ? | i | i | 79.4µM* | ?
COCC(=O)NC1CCCc2c1[nH]c1c(Cl)cccc21 (configuration not stated) | 0.7% | -9.5% | i | ? | -11.6%
O=C(c1cccc(Cl)c1)N1CCC(n2cc(-c3nc(-c4ccccc4)no3)nn2)C1 (configuration not stated) | -15.8% | i | ? | 39.8µM* | ?
O=C(NC1CCN(c2ccc3nnc(-c4ccccc4)n3n2)CC1)c1ccccc1 | · | · | · | ? | -5.3%
COc1ccc(-c2cc3c(cn2)CN(CCc2ccccc2)CCN3)cc1OC | -19.1%[70.6 µM] | -5.6%[88.5 µM] | 70.8µM* | 63.1µM* | 39.8µM*
CN(C)CC(=O)Nc1ccc(OC2CCN(C(=O)c3ccc(F)cc3)CC2)nc1 | 0.5% | i | i | -24.5% | -14.7%
C=CCN(CC=C)C(=O)c1c(-c2ccccc2)noc1[C@H](C)O | -2.4%[70.6 µM] | 4.3%[88.5 µM] | i | -29.7%[172 µM] | -22.0%[138 µM]
COc1ccc(NC(=O)O[C@@H]2C=C[C@H](c3c(C)nn(-c4ccc(C)c(Cl)c4)c3C)C2)cc1 | -3.2% | 1.4% | i | ? | ?
O=C(CNC(=O)c1ccc(-c2cccc(C(F)(F)F)c2)cc1)NCCc1ccc(Cl)cc1 | · | -6.7% | · | -16.6% | -1.6%
O=C(c1ccccc1)N1C[C@@H]2C[C@H](C1)c1ccc(NS(=O)(=O)c3cccc(F)c3)c(=O)n1C2 | 1.0% | 1.2% | i | -2.0% | -4.5%
O=C(NCC1CC1)c1ccc(CN2C(=O)NC3(CCS(=O)(=O)CC3)C2=O)cc1 | -0.4% | i | i | -5.3% | i
CC1(C(=O)N2CCN(c3ccccn3)CC2)CCc2cnc(NCc3ccccc3)nc21 (configuration not stated) | -8.4%[70.6 µM] | 2.1%[88.5 µM] | i | 100µM* | ?
Cc1ccc(OCC(=O)c2ccc3c(c2)N(CCCC(=O)N2CCOCC2)C(=O)CO3)cc1C | -9.2% | -8.7% | i | ? | -15.2%
O=C(NCc1ccc2c(c1)OCO2)C1NCCc2[nH]cnc21 (configuration not stated) | 6.2% | -7.3% | i | -7.1% | 2.6%
SMILES | NPR1 antag | GPT2 inhibitor | FLuc inh | HEK293 tox | 3T3 cytotox
O=c1n(-c2ccc([N+](=O)[O-])cc2)nc2n1CCN(Cc1ccsc1)C2 | -24.7%[70.6 µM] | i | ? | 39.8µM* | ?
O=C(Cc1ccc(Cl)cc1)NCCNC(=O)c1cccc(-c2ccc(C(F)(F)F)cc2)c1 | · | ? | · | ? | 35.5µM*
O=C1NCCCc2[nH]c(-c3csc(-c4ccccc4)n3)nc21 | -3.6% | -11.6% | 25.1µM* | ? | ?
COc1ccccc1N1CCCc2ncc(C(=O)Nc3cccnc3)cc21 | -18.8%[70.6 µM] | ? | i | 100µM* | ?
COc1ccc(Nc2ncc(-c3cnn(C)c3)c3c2OCC3)cc1 | 6.2%[70.6 µM] | -12.2%[88.5 µM] | 25.1µM* | ? | ?
Cc1c(CC(=O)NC(C)(C)CO)c2c(n1Cc1ccccc1F)CCCC2=O | 3.8% | ? | i | ? | -15.6%
COCc1ccc2c(c1)c(OC(C)(C)C(=O)NCCc1ccccn1)nn2Cc1ccccc1 | -11.1% | 1.3% | i | ? | ?
CC(C)CN(C)C(=O)c1cc(-c2cnn(C(C)C)c2)nc2cc(F)ccc12 | 1.6% | -2.9% | ? | -28.9% | ?
COc1cccc(CNC(=O)c2c(C)oc3ccn(Cc4ccc(F)cc4)c(=O)c23)c1 | -18.9% | i | i | 39.8µM* | ?
CC(=O)Nc1ccc(S(=O)(=O)N[C@H]2C[C@@H](c3nc(-c4ccccc4)no3)N(C)C2)cc1 | ? | i | ? | 39.8µM* | ?
Fc1ccc(CN2CCNc3cc(Nc4ccccc4)ncc3C2)cc1F | -16.9%[70.6 µM] | 2.0%[88.5 µM] | i | 22.4µM* | 39.8µM*
CCS(=O)(=O)Nc1ccc(C2(C(=O)Nc3cccc(F)c3C)CCCCC2)cc1 | -7.8% | -48.1% | i | 39.8µM* | ?
Cc1ccccc1NC(=O)c1cnc2c(c1)N(Cc1ccccc1)CCC2 | -0.3%[70.6 µM] | -3.2%[88.5 µM] | i | ? | ?
COC(=O)c1cccc(C(=O)N[C@H]2CO[C@H]3[C@@H]2OC[C@H]3OC(=O)Nc2ccc(Oc3ccccc3)cc2)c1 | -19.6% | -2.9% | i | 10µM* | -8.5%
Cc1cc(C)c(CNC(=O)c2nc(-c3cccc(F)c3)cc3c2ccn3C(C)C)c(=O)[nH]1 | -7.4%[70.6 µM] | 0.9%[88.5 µM] | i | 31.6µM* | ?
CCCS(=O)(=O)N1CCc2c(sc3ncnc(N(C)C)c23)C1 | 2.0% | -8.1% | i | -10.0% | -16.6%
COc1ccc(NC(=O)C2CCc3nnc(C4CCN([S+](=O)([O-])c5ccccc5Cl)CC4)n32)cc1 (configuration not stated) | · | i | · | 3.6% | -26.4%
O=C(c1ccc2c(c1)OCO2)N1CCC(n2cc(-c3nc(-c4ccccc4)no3)nn2)C1 (configuration not stated) | 12.6µM* | i | ? | ? | -42.9%
CC(=O)Nc1ccc(CN2CC3CCC(C2)N3c2ccc(C(F)(F)F)cc2)cc1 | ? | 2.2% | i | 22.4µM* | ?
O=C(CCCc1c[nH]c2ccccc12)N1CCN2CCS(=O)(=O)N(C3CC3)C(=O)C2C1 (configuration not stated) | -1.9% | i | i | ? | -24.1%
O=C(Nc1cccc(C(F)(F)F)c1)O[C@@H]1CO[C@H]2[C@@H]1OC[C@@H]2Nc1nccc(-c2ccc(-c3ccccc3)cc2)n1 | 0.2% | i | i | -23.7% | -13.8%
